Assay outcomes as filed in PubChem BioAssay.
Rows were chosen to be rich in hits. Some 2.8% of all compounds tested hit in one or more screens of this group.
a7 integrin act: integrin-mediated muscular dystrophy alleviation activation | alpha7betagal myoblasts, beta-gal FDG fluorescence, 48 h | Potency, µM (doses to about 38.3 µM), inactives show top-dose activation, usual class: activators | hit rate 0.064% among 350,000 | AID 624291;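 further: potency means the concentration at half of the fitted maximal effect; 100% = response of the positive control SU9516; nearly all actives have a fitted effect of over 60% in size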
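alpha7betagal+/- myoblasts (passage 13, 250/well) treated 48 h at 37C with compounds at 1:260 dilution of DMSO stock. Lysed, then beta-galactosidase activity read as FDG fluorescence (ex 480/em 540) after 30 min, with pre-read for autofluorescence.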
PTHR1 ag: PTHR1 (human) receptor agonism; Q03431; HEK293 GP2 PTHR1 cells, GloSensor cAMP luminescence, 1 h; Potency, µM (highest dose often 115 µM), inactives show top-dose activation, hits mostly activators; hit rate 0.075% among 410,000; AID 743266; further: potency means the concentration at half of the fitted maximal effect; nearly all actives have a fitted effect of over 55% in size
Target sequence (Q03431 whole entry, looked up): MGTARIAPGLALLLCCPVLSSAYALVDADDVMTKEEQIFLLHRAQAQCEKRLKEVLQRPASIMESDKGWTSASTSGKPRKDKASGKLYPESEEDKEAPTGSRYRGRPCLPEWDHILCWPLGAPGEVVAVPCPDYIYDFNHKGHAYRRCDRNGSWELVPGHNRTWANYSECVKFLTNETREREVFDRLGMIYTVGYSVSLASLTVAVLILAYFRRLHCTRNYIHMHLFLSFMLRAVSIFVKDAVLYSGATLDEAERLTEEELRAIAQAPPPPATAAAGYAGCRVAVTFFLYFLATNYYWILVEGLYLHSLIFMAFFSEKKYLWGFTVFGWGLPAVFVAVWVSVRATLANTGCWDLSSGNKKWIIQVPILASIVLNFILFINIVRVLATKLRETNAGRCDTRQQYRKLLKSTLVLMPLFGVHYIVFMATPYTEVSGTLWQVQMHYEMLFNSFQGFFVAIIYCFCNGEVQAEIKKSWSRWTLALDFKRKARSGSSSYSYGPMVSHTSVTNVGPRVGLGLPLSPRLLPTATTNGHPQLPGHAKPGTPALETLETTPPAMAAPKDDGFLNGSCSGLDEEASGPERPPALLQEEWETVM
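HEK-293-derived GP2 cells expressing PTHR1 and a GloSensor cAMP reporter, 3,000/well, plated overnight, given luciferin plus IBMX (each 0.5 mM as added) for 1 h at 37 °C, then compound for 1 h at 37 °C. Luminescence was read after 15 min at room temperature.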
DRD3 antagonist: blocks the human D3 dopamine receptor. P35462. D3R cells, DiscoveRx beta-arrestin luminescence, antagonist mode; active compounds read low. max response, negative = inhibition, %. hit rate 2.5% among 360,000. AID 652054; in the data active means max response below about -50%; inconclusive means no clear call, values can overlap the other calls; further: on the % scale 0 is the no-effect control and ±100 the full control effect
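Cells expressing the human receptor were seeded at 1500 cells/well, incubated overnight at 37 degrees C in 5% CO2, then exposed to library compounds with dopamine controls for 90 minutes at 37 degrees C before luminescent detection.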
CBFb-RUNX1 inh: blocks binding between human CBF-beta and RUNX1. Q01196+Q13951. AlphaScreen CBFb-His/RUNX1-biotin binding, biochemical. Potency, µM (highest dose often 59.8 µM), inactives show at the highest dose activity, negative = inhibition, actives largely listed as inhibitors. 230,000 tested, under 10 active; further: % of control where 0% means no effect
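Proteins preincubated together for 20 min at RT before compound addition; 15 min later, nickel and streptavidin beads were added and left 90 min prior to AlphaScreen measurement.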
DRD3 agonist: activates the human D3 dopamine receptor | P35462 | D3R DiscoveRx beta-arrestin cells, luminescence, 90 min | max activation, % | hit rate 0.58% among 410,000 | AID 652048; in the data active means max activation above about 30%; further: 0% is about no effect
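Agonist-mode cell screen: cells plated at 1500/well and incubated overnight at 37 °C, then exposed to library compounds for 90 min at 37 °C. Detection reagent was added for 30–60 min at room temperature, and luminescence was read.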
MBNL1 CUG block: inhibitors of human MBNL1 binding to CUG repeat RNA. Q9NR56. TR-FRET MBNL1-His/biotin-(CUG)12 binding, 665/545 ratio. Potency, µM (top dose mostly 57.5 µM), inactives show at the top dose activity change, negative = inhibition, actives largely listed as inhibitors. hit rate 0.036% among 280,000. AID 2675; active means well fitted inhibition curve with a large enough effect in the signal ratio, with a control signal flat, not every such curve was filed as active; inconclusive means small, poorly fitted or top-dose-only effect, or effect the other way, or a change in a side signal; inactive means no such curve, though single readings can be large or run the other way; the % refers to the signal ratio; further: potency means the concentration at half of the fitted maximal effect; on the % scale 0 is the no-effect control and ±100 the full control effect
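TR-FRET readout: Ex 340 nm, 665/545 nm emission ratio, normalized to buffer-only (basal) and MBNL1-(CUG)12 controls. Complex of MBNL1-His with Biotin-(CUG)12, compounds 92 nM–58 uM, incubated 60 min at room temperature.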
An asterisk follows results filed as active; i = inactive; ? = inconclusive; . = no result shown; ! = not confirmed by another sample; [ ] = remark or other dose. Unless noted, the call rests on the fitted dose curve; in most records, active means well fitted curve in the direction sought with a large enough effect; inconclusive means small, poorly fitted or top-dose-only effect, or another doubt; inactive means no such curve, though single readings can be large; an effect the other way counts as inactive or inconclusive.

SMILES | a7 integrin act | PTHR1 ag | DRD3 antagonist | CBFb-RUNX1 inh | DRD3 agonist | MBNL1 CUG block
COc1ccc(-c2nc3c(C#N)c[nH]n3c2NC2CCCC2)cc1 | . | i | . | . | 49.5* | .
Cc1ccc(-c2oc3ncnc(N)c3c2-c2ccc(C)cc2)cc1 | 1.8% | ? | 26.0 | -0.2% | 17.1 | -3.0%
O=S(=O)(Nc1cccc2cccnc12)c1ccccc1 | -72.8% | -16.6% | -70.6* | -6.9% | -22.6 | 3.7%
COc1ccc(C(=O)NNC(=O)CN2CCC(n3nnc4cc(F)ccc43)CC2)cc1 | -6.2% | i | -2.3 | 5.8% | -9.3 | -3.6%
CC1=CC(=O)C(C(C)C)=C/C1=N/OS(=O)(=O)c1ccccc1 | -62.9% | -12.7% | -78.7* | 6.2% | 0.9 | 1.3%
Cn1cnc([N+](=O)[O-])c1S(=O)(=O)Oc1ccccc1 | -37.1% | -31.2% | -83.8* | . | -14.9 | .
CCc1nc(SCC(=O)N2CCc3ccccc32)c2oc3ccccc3c2n1 | 31.2% | i | 8.8 | . | -3.6 | .
CCCCC/C=C/C1=CC(=O)C[C@H](c2ccc3c(c2)OCO3)C1 | -12.5% | -65.8% | -1.4 | . | 51.2* | .
O=C(CN1CCCC1)Nc1ccc(F)c(Cl)c1 | 21.8% | i | -27.7 | . | -20.2 | 0.3%
Cc1ccnc(NC(=O)c2ccc(Cl)cc2Cl)n1 | . | . | . | -1.4% | . | -0.2%
COc1ccccc1NC(=O)Cn1c(=O)c(CNc2ccccc2)cc2cc(OC)c(OC)cc21 | . | -7.3% | . | . | -14.3 | .
CC1(C)C2CC=C(/C=N/NC(=S)Nc3cccnc3)C1C2 (stereo not drawn) | 27.3% | -2.8% | 5.4 | -18.2% | 6.6 | 1.7%
CCOc1cc(/C=C2\N=C(SCC)SC2=O)cc([N+](=O)[O-])c1OC(C)=O | 19.4% | -0.6%[57.5 µM] | -96.6* | ? | -7.7 | ?
Cc1cc2c(C)nc(N/N=C/c3ccc(F)cc3)nc2o1 | 18.5% | i | -55.7* | 2.6% | 3.3 | 16.4%
COc1ccc(/C(O)=C2/C(=O)C(=O)N(Cc3cccnc3)C2c2ccncc2)cc1F (stereo not drawn) | 12.1% | i | -135.9* | 4.1% | -2.2 | ?
N#Cc1cc([N+](=O)[O-])c(-n2nnc3ccccc32)c([N+](=O)[O-])c1 | 0.6% | i | -57.5* | -0.8% | -2.0 | ?
CC1(C(=O)Nc2cccc3cccnc23)CCN1Cc1ccc(-c2ccccc2)o1 (stereo not drawn) | . | i | 34.6 | . | 4.0 | .
COc1cccc(OC)c1OCC(O)CN1CCN(c2ccccc2F)CC1 (stereo not drawn) | 11.5% | -42.7% | -56.9* | . | 27.8 | 0.5%
COc1ccccc1-c1cc(C(=O)NCc2ccccc2)no1 | 4.9% | -14.3% | -51.7* | 11.7% | -27.5 | 1.7%
COCCCn1c(=O)c2sccc2n(Cc2ccc(C)cc2)c1=O | -23.9% | i | 16.8 | . | -1.8 | 2.4%
CCOc1ccccc1C(=O)NC1CCN(Cc2ccccc2)CC1 | -28.1% | -24.1% | -72.8* | . | -11.3 | -1.8%
C=CCn1c(-c2cc(OC)cc(OC)c2)n[nH]c1=S | -1.8% | -0.8%[57.5 µM] | -58.9* | 0.2% | -0.6 | -3.3%
CCN(CC)c1ccc2c(C)c(CN3CCOCC3)c(=O)oc2c1 | -21.6% | i | -75.2* | 15.6% | -6.1 | ?
COc1ccc(-c2cc(C(=O)Nc3nc4c(C)cccc4s3)c3ccccc3n2)cc1OC | 8.4% | -24.2%[57.5 µM] | 26.4 | -2.9% | 32.7* | -0.8%
O=C(O)c1ccc(S(=O)(=O)/N=C2\C=C(Nc3ccccc3F)C(=O)c3ccccc32)cc1 | ? | -36.6% | -106.5* | . | -28.3 | ?
SMILES | a7 integrin act | PTHR1 ag | DRD3 antagonist | CBFb-RUNX1 inh | DRD3 agonist | MBNL1 CUG block
CCN(CC)c1ccc2c(C)c(CO)c(=O)oc2c1 | -5.2% | i | -17.1 | 23.2% | 7.9 | ?
Cc1ccc(CNC(=O)c2cc(-c3ccccc3)n(Cc3cc(C)no3)n2)cc1 | -1.3% | -30.2% | 16.8 | . | 6.6 | .
Cc1ccc(NC(=S)NNc2ncc(C(F)(F)F)cc2Cl)c(C)c1 | -1.8% | i | -53.5* | -3.6% | -13.2 | -1.0%
COc1ccc2ccccc2c1CN1CCN(C(=O)c2ccccc2)CC1 | -8.4% | i | ? | 0.8% | -16.1 | 3.8%
CN(C)c1ccc(/C=C(\C#N)c2nc3ccccc3c(=O)[nH]2)cc1 | . | i | . | . | -11.2 | .
CCC(=O)OCC(=O)[C@@]1(OC(=O)CC)[C@H](C)C[C@H]2[C@@H]3CCC4=CC(=O)C=C[C@]4(C)[C@@]3(F)[C@@H](O)C[C@@]21C | . | . | . | . | 0.5 | .
Cc1ccc(S(=O)(=O)NC(C)(C)CN2CCC(Cc3ccccc3)CC2)cc1 | -60.2% | -26.7% | -58.8* | 15.1% | -19.0 | 6.0%
FC(F)(F)c1ccc(Cl)c(Nc2nnc(-c3ccncc3)s2)c1 | . | 28.6% | -56.5* | . | -7.7 | .
Cc1c(Br)cccc1NC(=O)C1(C)CCN1Cc1ccc(OC(C)C)cc1 (stereo not drawn) | . | -7.2% | 5.9 | . | 11.0 | .
Cc1ccc(C)c(S(=O)(=O)N2CCN(C(=O)c3ccnn3C)CC2)c1 | -1.6% | i | 7.2 | . | 2.3 | -3.0%
COc1cc(-c2cc3nc(NCc4ccco4)ccn3n2)cc(OC)c1OC | . | -35.1% | -74.7* | . | 6.1 | .
O=C(NC1CCN(Cc2ccccc2)CC1)C12CC3CC(CC(C3)C1)C2 | -11.2% | ? | -87.6* | 12.9% | -9.3 | 0.6%
CCOC(=O)N1CCN(C(=O)CSCC(=O)Nc2nc(-c3ccc(-c4ccccc4)cc3)cs2)CC1 | -65.0% | -38.0% | 137.4 | -0.4% | 55.8* | ?
Cc1ccccc1S(=O)Cc1ccc(C(=O)NC2CCN(Cc3ccccc3)CC2)o1 (stereo not drawn) | -38.3% | i | -21.9 | . | -22.9 | 1.8%
Clc1ccc2[nH]c3c(c2c1)CNCC3 | 1.3% | i | -97.7* | . | -33.7 | -5.7%
Oc1c(CN2CCOCC2)cc(CN2CCOCC2)c(O)c1CN1CCOCC1 | 0.0% | i | 8.1 | . | -1.4 | .
CC(C)(O)[C@@H]1CC[C@@](C)(C2CC[C@]3(C)C2[C@H](O)CC2[C@@]4(C)CC[C@H](O)C(C)(C)C4[C@@H](O[C@H]4O[C@@H](CO)[C@H](O)[C@@H](O)[C@@H]4O[C@@H]4O[C@H](CO)[C@@H](O)[C@H](O)[C@H]4O)C[C@]23C)O1 (stereo in doubt) | -21.7% | i | 42.0 | . | 6.2 | .
Cc1ccc(C(=O)NCC(=O)Nc2ccncc2)cc1 | 7.8% | -20.7% | 0.4 | . | 2.6 | 0.8%
OC(c1ccc(CN2CCCCC2)cc1)c1ncc(-c2ccccc2)[nH]1 (stereo not drawn) | . | ? | -106.8* | . | -14.6 | .
